Screening data deposited in PubChem BioAssay by National Center for Advancing Translational Sciences (NCATS).
Rows were chosen to be rich in hits. Some 10% of all compounds tested hit in one or more screens of this group.
HP1b binding inh: HTS for Inhibitors of HP1-beta Chromodomain Interactions with Methylated Histone Tails | Potency, µM (top dose mostly 114 µM), without a hit: at the highest dose activity change, negative = inhibition, most hits filed as inhibitors | hit rate 0.56% among 390,000 | AlphaScreen HP1-beta / biotin-H3K9me3 peptide binding; also: nearly all actives have a fitted effect of over 70% in size
Target sequence (P83916 whole entry, looked up): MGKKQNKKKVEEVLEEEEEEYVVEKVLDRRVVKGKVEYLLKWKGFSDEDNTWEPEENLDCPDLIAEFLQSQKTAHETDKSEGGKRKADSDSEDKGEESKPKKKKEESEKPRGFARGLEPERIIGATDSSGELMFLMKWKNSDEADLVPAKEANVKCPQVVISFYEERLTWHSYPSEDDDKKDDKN
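Compound inhibition of the preformed complex between 50 nM HP1-beta and 50 nM biotinylated H3K9me3 peptide was read by AlphaScreen. Buffer was PBS pH 7.4 with 0.01% Tween-20. Incubations ran 30 min at room temperature, with 10 ug/mL donor/acceptor beads.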
BAZ2B block: qHTS Assay for Inhibitors of BAZ2B. Potency, µM (series often up to 114 µM), without a hit: top-dose activity change, negative = inhibition, most hits filed as inhibitors. Bromodomain adjacent to zinc finger domain protein 2B (Homo sapiens), Q9UIF8. hit rate 4.4% among 360,000. AlphaScreen BAZ2B-H3K14Ac peptide displacement; also: % is scaled to controls: 0 for no effect and ±100 for the full control effect; nearly all actives have a fitted effect of over 60% in size
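AlphaScreen displacement of biotin-H3(5-23)K14Ac peptide (50 nM final) from BAZ2B (50 nM final) in PBS pH 7.4, 0.01% Tween-20; complex preformed 30 min RT, then compounds (top 110 uM) 30 min RT, beads 20 min dark.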
GLS inh: qHTS for Inhibitors of Glutaminase (GLS) | Glutaminase kidney isoform, mitochondrial (Homo sapiens), O94925 | GLS enzymatic activity, qHTS titration | Potency, µM (titrated, usually from 45.5 µM), for the others: at the top dose activity change, negative = inhibition, actives largely listed as inhibitors | hit rate 0.21% among 410,000; also: % is scaled to controls: 0 for no effect and ±100 for the full control effect
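Read-out is an Amplex red fluorescence increase coupled through glutamate oxidase and HRP, measured before and after 30 min room-temperature incubation. hKGA is in 45 mM KH2PO4 (pH 8.2) with 0.02% Tween-20; glutamine added as 1mM solution.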
G9a block: qHTS Assay for Inhibitors of Histone Lysine Methyltransferase G9a; Potency, µM (highest dose often 102 µM), inactives show at the top dose activity, negative = inhibition, most hits filed as inhibitors; G9a H3K9 monomethylation, AlphaScreen, 2 h; Histone-lysine N-methyltransferase EHMT2 (Homo sapiens), Q96KQ7; hit rate 8.8% among 350,000; also: % is scaled to controls: 0 for no effect and ±100 for the full control effect; nearly all actives have a fitted effect of over 75% in size
Target sequence (Q96KQ7 913-1193 limits assumed): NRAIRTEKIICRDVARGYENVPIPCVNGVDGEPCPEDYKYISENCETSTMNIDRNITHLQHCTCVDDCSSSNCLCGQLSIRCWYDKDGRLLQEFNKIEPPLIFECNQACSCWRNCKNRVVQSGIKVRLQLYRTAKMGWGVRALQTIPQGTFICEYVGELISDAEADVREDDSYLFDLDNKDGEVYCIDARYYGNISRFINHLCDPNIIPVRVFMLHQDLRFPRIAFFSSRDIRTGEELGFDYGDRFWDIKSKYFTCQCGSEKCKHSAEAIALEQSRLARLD
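AlphaScreen read-out: biotin-H3K9 peptide (500 nM) methylation by 20 nM enzyme with 20 uM SAM, 2 h at room temperature after 15 min compound preincubation; anti-monomethyl H3K9 antibody plus donor/acceptor beads, 10 min dark.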
JMJD2A Tudor inh: qHTS Assay for Inhibitors of JMJD2A-Tudor Domain | Lysine-specific demethylase 4A (Homo sapiens), O75164 | Potency, µM (top dose mostly 114 µM), inactives show top-dose activity change, negative = inhibition, hits mostly inhibitors | AlphaScreen JMJD2A-Tudor / H3K4me3 peptide binding | hit rate 4.4% among 390,000 | AID 504339, 2011; also: % is scaled to controls: 0 for no effect and ±100 for the full control effect; nearly all actives have a fitted effect of over 50% in size
Active calls of the source: *; [ ] = another dose, or the depositor's remark. Calls follow the shape of the dose curve; as a rule, active = well fitted curve in the direction sought with a large enough effect; inconclusive = small, poorly fitted or top-dose-only effect, or another doubt; inactive = no such curve, though single readings can be large; an effect the other way counts as inactive or inconclusive. Potency is read from the fitted curve at half-maximal effect.

Screening CC[C@]12c3[nH]c4ccc(OC)cc4c3CCN1C(=O)C(CC(=O)NC/C=C(\C)CCC=C(C)C)C[C@@H]2C(=O)N1CCN(C(=O)c2ccco2)CC1 (stereo not given in full) returned HP1b binding inh -1.6%, GLS inh -0.5% and JMJD2A Tudor inh -29.5%.
Cc1ccc(C)c(C(=O)COC(=O)Cn2c(C)csc2=O)c1 was read as HP1b binding inh 17.4%, BAZ2B block -8.9%, GLS inh 1.8%, G9a block 79.4µM* and JMJD2A Tudor inh -7.6%.
For O=C(Nc1ccccc1Cl)NC1(C(=O)NCc2ccncc2)CCCCC1 the results were HP1b binding inh 3.0%, BAZ2B block -31.2%, GLS inh 10.4%, G9a block 8.5% and JMJD2A Tudor inh -11.4%.
`COc1ccc(C2CC(c3ccc4ccccc4c3)=NN2C(=O)CSc2ncccn2)cc1` (stereo not given) gave HP1b binding inh 17.4%, BAZ2B block -1.1%, GLS inh 1.7%, G9a block 39.8µM* and JMJD2A Tudor inh -21.9%.
For COc1cc(NC(=O)c2ccc3c(SCC(=O)O)c4c(nc3c2)CCC4)cc(OC)c1OC the results were HP1b binding inh 30.1%, BAZ2B block 89.1µM*, GLS inh -3.9% and JMJD2A Tudor inh -16.9%.
O=c1cc(CN2CCN(S(=O)(=O)c3ccc(Cl)cc3)CC2)nc2sc(-c3ccccc3F)nn12 was read as HP1b binding inh 17.7%[57 µM], BAZ2B block 3.6%, GLS inh 0.6%, G9a block 13.6%[59 µM] and JMJD2A Tudor inh -13.0%.
CCOC(=O)c1cc(C)[nH]c(=O)c1C#N was read as HP1b binding inh 27.2%, BAZ2B block 27.8%, GLS inh -2.2%, G9a block 15.2% and JMJD2A Tudor inh 1.4%.
CC(CCc1ccccc1)N1CCN(Cc2ccccc2)CC1 (stereo not given) was read as HP1b binding inh 44.7µM*, BAZ2B block 50.1µM*, GLS inh -1.3%, G9a block 11.2µM* and JMJD2A Tudor inh 2.24µM*.
For c1ccc(CNc2nc3ccccc3n2CCN2CCOCC2)nc1 the results were HP1b binding inh 19.2%, BAZ2B block 70.8µM*, GLS inh 15.3%, G9a block -26.4%[59 µM] and JMJD2A Tudor inh 25.1µM*.
`COc1ccc(S(=O)(=O)Nc2c(O)c3ccccc3oc2=O)cc1` gave HP1b binding inh 18.7%, BAZ2B block 29.3%, GLS inh 94.0%, G9a block -35.6%[12.7 µM] and JMJD2A Tudor inh -7.9%.
Screening Cc1c(Cl)cccc1Nc1n[nH]c(=S)s1 returned HP1b binding inh 50.1µM*, GLS inh 19.2% and JMJD2A Tudor inh 11.2µM*.
For CCOc1ccc(CCNC(=O)COC(=O)c2ccc(Cl)nc2)cc1OCC the results were HP1b binding inh -3.8%, BAZ2B block 3.6%, GLS inh 7.5%, G9a block inconclusive and JMJD2A Tudor inh -5.5%.
`CCOC(=O)c1c(NC(=O)c2ccc(Br)cc2)sc2c1CCCC2` gave HP1b binding inh inconclusive, BAZ2B block 4.0%, GLS inh 2.5%, G9a block 10µM* and JMJD2A Tudor inh -10.3%.
Screening O=C(NC1CCCCCCC1)c1cccnc1 returned HP1b binding inh 25.0%, BAZ2B block -1.1%, GLS inh -8.5%, G9a block -7.0% and JMJD2A Tudor inh -1.4%.
NS(=O)(=O)c1cccc(NC(=O)Cn2cc(C(F)(F)F)cc(Cl)c2=O)c1 was read as HP1b binding inh 26.1%, BAZ2B block -7.0%, GLS inh -1.1%, G9a block inconclusive and JMJD2A Tudor inh -6.3%.
For COc1ccc2nc(Nc3nc(C)c(C(C)=O)s3)sc2c1 the results were HP1b binding inh 12.2%, BAZ2B block 29.9%, GLS inh 10.2%, G9a block -15.0%[59 µM] and JMJD2A Tudor inh 7.1%[57.1 µM].
For CCOc1ccc(OCC)c(NS(=O)(=O)c2cccc3nsnc23)c1 the results were HP1b binding inh inconclusive, BAZ2B block 50.1µM*, GLS inh -1.4%, G9a block inconclusive and JMJD2A Tudor inh inconclusive.
For NNc1nc(Nc2ccc([N+](=O)[O-])cc2)nc(N2CCCCCC2)n1 the results were HP1b binding inh 108.8%, BAZ2B block 28.2µM*, GLS inh 7.2% and JMJD2A Tudor inh 56.2µM*.
O=C1CC(c2ccccc2)c2cc(O)ccc2O1 (stereo not given) was read as HP1b binding inh -14.0%, BAZ2B block 2.3%, GLS inh -2.6%, G9a block 3.55µM* and JMJD2A Tudor inh inconclusive.
Screening CN(C=[N+](C)C)c1cccc2c1C(=O)c1ccccc1C2=O returned HP1b binding inh 15.8µM*, BAZ2B block 17.8µM*, GLS inh -5.5%, G9a block inconclusive and JMJD2A Tudor inh 44.7µM*.
Screening NS(=O)(=O)c1ccc(N=Nc2c(=O)[nH]n3c(=O)c4c([nH]c23)CCCC4)cc1 returned HP1b binding inh -30.9%, BAZ2B block 28.2µM*, GLS inh inconclusive and JMJD2A Tudor inh -35.9%.
`CSc1ccc(S(=O)(=O)N2CCC(C(=O)NC3CC3)CC2)cc1` gave HP1b binding inh -1.9%, BAZ2B block 5.6%, GLS inh 0.0%, G9a block 35.5µM* and JMJD2A Tudor inh -13.8%.
For Cc1ccc(C(=O)O)cc1NC(=S)NC(=O)c1ccc(-c2ccc(Cl)cc2)o1 the results were HP1b binding inh 1.9%, BAZ2B block inconclusive, GLS inh 23.2%, G9a block 35.5µM* and JMJD2A Tudor inh 0.0%[11.4 µM].
COc1ccc(N2CCN(C(CNS(=O)(=O)c3ccccc3)c3ccccc3)CC2)cc1 (stereo not given) was read as HP1b binding inh inconclusive, BAZ2B block 25.1µM*, GLS inh 26.3%, G9a block 14.1µM* and JMJD2A Tudor inh 15.8µM*.
Screening Nc1c(C(=O)N/N=C/c2ccc(F)cc2)oc2nc(-c3ccccc3)cc(-c3ccco3)c12 returned HP1b binding inh 13.4%, BAZ2B block -22.4%, GLS inh -7.3%, G9a block 28.2µM* and JMJD2A Tudor inh -32.4%.
Screening CCCCOP(=O)(c1ccc(N(C)C)cc1)C(O)c1ccc(N(C)C)cc1 (stereo not given) returned HP1b binding inh -4.1%, BAZ2B block inconclusive, GLS inh 15.5%, G9a block 2.24µM* and JMJD2A Tudor inh 5.01µM*.
For Cc1cc(C)n2cnnc2n1 the results were HP1b binding inh 35.8%, BAZ2B block -4.6%, GLS inh -2.6%, G9a block 18.1% and JMJD2A Tudor inh -5.4%.
`CC(=O)N1CCC(N2CCN(Cc3ccc(C)cc3)C(CCO)C2)CC1` (stereo not given) gave HP1b binding inh 27.0%, BAZ2B block -13.6%, GLS inh -21.6%, G9a block 2.6% and JMJD2A Tudor inh 5.1%.
